Reference: the supplement of paper PMC10646978
± gives the standard deviation.

Tests used:
Details in all cases: modulator concentration 10 µM
[1] = test system: RAW-Dual (murine macrophage reporter line); test: NF-kB reporter (SEAP) activity fold change vs agonist alone; higher = enhanced NF-kB activity
In short: (§1)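 Overnight stimulation with a PRR agonist followed pre-incubation for 1 hour at 37 °C with compound at 10 μM final. This was done in RAW-Dual murine macrophage reporter cells seeded at 50 000 per well in 384-well plates. NF-κB (SEAP, QUANTI-Blue absorbance at 620 nm) and IRF (Lucia luciferase, QUANTI-Luc luminescence) were read from the supernatant. Each reporter's fold change relative to the mean agonist-only control on the same plate was averaged over replicate plates.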

[2] = test system: RAW-Dual (murine macrophage reporter line); test: IRF reporter (Lucia luciferase) activity fold change vs agonist alone; higher = enhanced IRF activity
In short: as §1

[3] = test system: RAW-Dual (murine macrophage reporter line); test: viability score (confluency relative to resting cells, overnight) (fraction); higher = more viable, active = viable (0.7 or more)
In short: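 A compound met the cutoff when both of two confluency masks exceeded 70% of resting cells. Those masks were made with IncuCyte software from IncuCyte images of RAW-Dual macrophages treated overnight at 10 μM final. This is the basis of the viability score, which is confluency relative to resting cells.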

[4] = agonist: CpG ODN 1826 0.5 ug/mL

Structure (SMILES)	NF-kB reporter [1, 4]	NF-kB reporter ([1]; agonist: LPS 0.1 ug/mL)	NF-kB reporter ([1]; agonist: MPLA […])	IRF reporter ([2]; agonist: 3'3'-cGAMP 10 ug/mL)	IRF reporter ([2]; agonist: LPS 0.1 ug/mL)	IRF reporter ([2]; agonist: MPLA […])	viability score [3]
O=C(NC12CC3CC(CC(C3)C1)C2)N1CCOCC1	0.95 ± 0.16	1.02 ± 0.084	0.989 ± 0.12	0.993 ± 0.027	1.22 ± 0.21	1.32 ± 0.17	0.967 (active)
CC(C)(C)c1nc(-c2cccc(NS(=O)(=O)c3c(F)cccc3F)c2F)c(-c2ccnc(N)n2)s1	2.41 ± 0.12	1.77 ± 0.14	2.36 ± 0.1	0.67 ± 0.079	0.818 ± 0.071	1.1 ± 0.2	0.763 (active)
COc1ccc(CCn2c(C)c(C)n3c4c(=O)n(CCC(C)C)c(=O)n(C)c4nc23)cc1OC	0.95 ± 0.07	1.01 ± 0.12	1.15 ± 0.14	1.03 ± 0.048	1.37 ± 0.24	1.57 ± 0.44	0.95 (active)
CCSc1nnc(NC(=O)Cc2ccc([N+](=O)[O-])cc2)s1	1.04 ± 0.21	1.02 ± 0.085	0.96 ± 0.097	0.926 ± 0.026	1 ± 0.096	1.07 ± 0.12	1 (active)
Cc1ccc(Nc2nccc(N(C)c3ccc4c(C)n(C)nc4c3)n2)cc1S(N)(=O)=O	0.71 ± 0.11	1.84 ± 0.36	2.52 ± 0.16	0.146 ± 0.014	0.835 ± 0.15	1.18 ± 0.14	0.78 (active)
NCC1OC(OC2C(CO)OC(OC3C(O)C(N)CC(N)C3OC3OC(CN)C(O)C(O)C3N)C2O)C(N)C(O)C1O.O=S(=O)(O)O (stereo not drawn)	1.21 ± 0.096	1.01 ± 0.074	1.13 ± 0.12	0.993 ± 0.031	1.22 ± 0.12	1.29 ± 0.18	1.02 (active)
Br.O=S(=O)(c1ccc(-c2csc(Nc3ccc(F)cc3)n2)cc1)N1CCOCC1	0.769 ± 0.068	0.989 ± 0.075	2.17 ± 0.15	0.768 ± 0.096	0.948 ± 0.054	1.55 ± 0.1	0.997 (active)
CCCOc1ccc(C=C2SC(N3CCN(c4ccccc4C)CC3)=NC2=O)cc1	1.06 ± 0.079	0.989 ± 0.078	0.975 ± 0.061	0.954 ± 0.049	0.988 ± 0.051	0.968 ± 0.14	1 (active)
Cc1cc(=O)n(-c2ccccc2)n1C	0.98 ± 0.18	1.02 ± 0.08	0.99 ± 0.095	1.02 ± 0.033	1.27 ± 0.18	1.22 ± 0.14	0.995 (active)
